Among all 290,000 compounds or so, about 11,000 (3.8%) were called active.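 The calls were made as follows: active = mean replicate inhibition above about 79%, with every replicate also reaching it (limit read from the data); inconclusive = only one of the two criteria met; inactive = mean below limit and not every replicate reaching it.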 Many of the other results were omitted from the sample, so actives are more common in it than they were.

Chain of FAD-linked sulfhydryl oxidase ALR (Homo sapiens) (P55789 whole entry, looked up): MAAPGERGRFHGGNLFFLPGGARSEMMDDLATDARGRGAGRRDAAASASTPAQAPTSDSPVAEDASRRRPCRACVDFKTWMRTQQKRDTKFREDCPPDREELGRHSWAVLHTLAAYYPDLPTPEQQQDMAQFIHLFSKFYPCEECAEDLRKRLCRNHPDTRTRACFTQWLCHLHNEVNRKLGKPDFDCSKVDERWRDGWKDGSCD

This experiment has as its target FAD-linked sulfhydryl oxidase ALR (Homo sapiens) (UniProt P55789). Nature of the experiment: ALR-catalysed DTT oxidation blockers – biochemical, H2O2 detection, HRP-luminol luminescence, single point, primary screen (AID 485317). As to conditions: purified ALR, active compounds read high, concentration not given here.
With `CCN(CC(=O)NCc1ccc(F)cc1)S(=O)(=O)c1ccc(Cl)s1`, the inhibition (in general, the change of the read-out against control, counted positive when it falls) is -4.96% (inactive).
As for `CN(C)/C=C1/Nc2ccccc2C1=O`, the inhibition is 31.9% (inactive).
Under `O=C(O)c1n[nH]nc1-c1ccccc1` stands -0.621% (inactive).
To `Cc1cccc(C(=O)Nc2ccc3c(c2)C(=O)N(CC(C)C)C3=O)c1` belongs -20.8% (inactive); to `O=C(COC(=O)/C=C/c1nc2ccccc2s1)Nc1ccccc1Oc1ccccc1`, 28.6% (inactive); to `O=C(COc1coc(CN2CCN(c3ccccc3F)CC2)cc1=O)N1CCc2ccccc21`, -0.38% (inactive).
To `Nc1ccc(-c2nnc(-c3ccccc3)o2)cc1` belongs 36.1% (inactive).
With `C/C(=N\NC(=O)c1cccc(N2CCCC2=O)c1)c1ccc(N)cc1`, the inhibition is 99.1% (active).
On to `COc1ccc(OC)c(S(=O)(=O)N2CCCC(C(=O)N3CCC(C(N)=O)CC3)C2)c1` (stereo unspecified), for which the inhibition was -3% (inactive).
To `CCCn1c(C2CCCN2c2nc(-c3ccc(OC)cc3)cs2)nc2ccccc21` (stereo unspecified) belongs -0.584% (inactive); to `Cc1ccc(CSCC(=O)N(C)CC(=O)Nc2cccc(F)c2)cc1`, -16.3% (inactive); to `COc1ccc2sc(N(CCCN(C)C)C(=O)c3ccc(S(=O)(=O)N(C)C4CCCCC4)cc3)nc2c1`, -5.65% (inactive).
Under `Cc1ccc(-c2cc(C(=O)NC3CCN(Cc4ccccc4)CC3)c3ccccc3n2)cc1` stands 1.58% (inactive); under `O=C(O[C@@H]1[C@H](Cc2ccccc2)NS(=O)(=O)[C@H]2C[C@@H]3C=C[C@]12O3)c1ccccc1Br`, 6.25% (inactive).
Under `CC1CCCCC12NC(=O)N(CC(=O)Nc1ccc(S(=O)(=O)Nc3ncccn3)cc1)C2=O` (stereo unspecified) stands 91.2% (active); under `Cc1nc(-c2ccc(Cl)cc2)sc1C1(C)CC(c2ccc(Br)cc2)=NO1` (stereo unspecified), -3.38% (inactive).
Turning to `O=C(CN1C(=O)CSc2ncccc21)N1CCOCC1`, the inhibition is -36.7% (inactive).
Under `Cc1cccc(C)c1-n1c(C)cc(/C=C2\C(=O)NN(c3ccccc3)C2=O)c1C` stands 21.8% (inactive); under `COc1cccc2[nH]c(C(=O)NCCc3ccccc3)cc12`, -7.11% (inactive).
Under `COc1ccc(CNC(=O)C2(CC3CC(c4ccccc4)=NO3)CCN(C(=O)c3cccc(O)c3)CC2)cc1` (stereo unspecified) stands -2.44% (inactive).
Under `CC1CN(C(=O)c2cc(COc3c(F)cccc3F)on2)CCN1C` (stereo unspecified) stands -3.41% (inactive); under `O=C(c1c(Cl)cccc1Cl)N1CCN(c2cccc3[nH]ccc23)CC1`, 98.9% (active).
Turning to `CC(C(=O)N(C)CC(=O)Nc1ccccc1C(F)(F)F)N1C(=O)c2ccccc2C1=O` (stereo unspecified), the inhibition was -4.96% (inactive).
Under `CN(CCc1ccccc1)C(=O)c1cccc(NC(=O)Cc2ccc([N+](=O)[O-])cc2)c1` stands 1% (inactive); under `CCc1ccc(S(=O)(=O)NCC(O)COc2ccc(OC)cc2)cc1` (stereo unspecified), -11.7% (inactive).
`O=C(/C=C/c1ccccc1[N+](=O)[O-])NCC1CCCO1` (stereo unspecified): the inhibition is -4.47% (inactive).
Under `Cc1onc(-c2c(F)cccc2Cl)c1C(=O)OCC(=O)N1C(C)CCCC1C` (stereo unspecified) stands -4.37% (inactive); under `CCCc1nnc(SCC(=O)Nc2ccc(C(=O)OCC)cc2)o1`, 99.2% (active).
As for `Cc1cc(NC(=O)CSc2nnc(-c3ccco3)n2N)no1`, the inhibition is -0.748% (inactive).
To `COc1ccc(C(=O)NC(=S)Nc2ccc(N3CCCC3)cc2)cc1OC` belongs 2.05% (inactive); to `CC(C)Cc1nc(N2CCOCC2)c(C#N)c2c1CCC2`, -5.9% (inactive).
Turning to `COc1ccc(NC(=O)CN(C)C(=O)Cc2coc3cc(C)c(C)cc23)cc1`, the inhibition is 0.212% (inactive).
Under `COc1ccc(/C(C)=N/NC(=O)c2ccc3nc[nH]c3c2)cc1` stands -6.54% (inactive); under `Brc1cnc2ccccc2c1N1CCCCC1`, -0.469% (inactive); under `O=C(c1ccco1)N1CCN(c2cccc(Cl)c2)CC1`, 12.7% (inactive).
On to `Cc1ccc(-c2csc(NC(=O)C3=COCCO3)n2)cc1C`, for which the inhibition was 83.7% (active).
With `CC(C)(C)OC(=O)C[C@@H]1C/C=C\C[C@@H](CC(=O)N[C@H](CO)Cc2ccccc2)C(=O)NC[C@@H](c2ccccc2)OC1=O`, the inhibition is -0.924% (inactive).
Under `CCc1ccc(C(=O)NC(=S)Nc2ccccc2N2CCOCC2)cc1` stands -1.76% (inactive); under `Cc1cccc(-c2nc(CS(=O)CC(=O)NC(C)CCc3ccccc3)c(C)o2)c1` (stereo unspecified), 92% (active); under `CCCCC/C=C/C1=CC(=O)C[C@H](c2ccc(Cl)cc2)C1`, 5.58% (inactive).
Under `O=C(NN=Cc1ccc(N2CCOCC2)cc1)c1cc2ccccc2cc1O` stands 11.6% (inactive).
Under `CCOc1ccc(-n2c(SC(C)C(=O)OC)nc3c(c2=O)SCC3)cc1` (stereo unspecified) stands -1.69% (inactive); under `CC(C(=O)NC1CCS(=O)(=O)C1)N1C(=O)/C(=C/c2ccc(Cl)cc2)SC1=S` (stereo unspecified), 98.5% (active); under `COc1ccccc1C(=O)Nc1ccc(Nc2ccccc2)cc1`, -2.18% (inactive).
For the molecule `CC(C)(C)OC(=O)C[C@H]1C/C=C\C[C@@H](CC(=O)N[C@H](CO)Cc2ccccc2)C(=O)NC[C@@H](c2ccccc2)OC1=O`, the inhibition is -2.76% (inactive).
Under `Cc1ccc(NC(=O)N2CCC(c3nc4c(nnn4Cc4c(F)cccc4Cl)c(=O)[nH]3)CC2)cc1` stands -5.17% (inactive); under `COc1ccc(OC)c(Nc2nc(-c3ccc(O)c(O)c3)cs2)c1`, 94.7% (active).
Under `Cc1cc(NC(=O)CSCc2ccccc2C)no1` stands 29% (inactive); under `Cc1ccc(-c2cc(=O)[nH]c(NCc3ccccc3)n2)cc1`, -7.47% (inactive); under `Cc1ccc(S(=O)(=O)NCCNC(C)c2ccc(Br)cc2)cc1` (stereo unspecified), -1.35% (inactive).
To `CCOc1cc(C(=S)N2CCOCC2)ccc1O` belongs 2.75% (inactive); to `CC(C)(C)C(=O)c1cnc(Nc2ccccc2)s1`, 19.3% (inactive).
As for `COc1ccc(/C=C/C(=O)c2ccc(NS(=O)(=O)c3ccc(C)cc3)cc2)cc1O`, the inhibition was 82.9% (active).
On to `Cc1ccccc1C(=O)NCC(c1ccco1)N1CCc2ccccc21` (stereo unspecified), for which the inhibition is 27% (inactive).
Under `CC(C)N(C(=O)CN1CCN(S(=O)(=O)c2ccc(Br)s2)CC1)C(C)C` stands -3.29% (inactive); under `CCCCN1C(=O)/C(=C2/C=CC=CN2C)SC1=S`, 99% (active).

Values taken from PubChem BioAssay AID485317 (Broad Institute, 2010).
